Screening data (PubChem BioAssay)
This is a sample that favours compounds with a hit; in the whole collection about 4.8% have one here.
USP1-UAF1 inh: inhibitors of human USP1/UAF1 deubiquitinase | O94782 | recombinant USP1/UAF1, Ub-Rhodamine cleavage fluorescence | Potency, µM (series often up to 57.1 µM), hits mostly inhibitors | 390,000 compounds, 0.23% hits | AID 743255; also: nearly all actives have a fitted effect of over 60% in size
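High-throughput fluorogenic screen: 1nM USP1/UAF1 complex, Ub-Rho substrate 150nM final, 50mM HEPES pH 7.8 with 0.5mM EDTA, 0.1 mg/ml BSA, 1mM TCEP and 0.01% Tween-20.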
IL1B secr inh: blocks inflammasome-driven IL-1 beta release | THP-1 LPS/ATP IL-1B secretion, AlphaLISA, 16 h; active compounds read low | 360,000 compounds, 4.7% hits | activity change, % at 57.5 µM; in the data active = activity change below about -50%; inconclusive = mostly about -30% to -49%
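Secreted IL-1B measured by AlphaLISA bead assay after 16 h compound exposure of THP-1 cells; compounds (final up to 57.5 uM) added 1 h before LPS (250 ng/mL) and ATP (1.25 mM) stimulation; lower signal means less secretion.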
ATXN2 expr inh: ATXN2 expression inhibition | HEK-293 ATXN2-luciferase reporter, luminescence, 24 h | Potency, µM (highest dose often 57 µM), actives largely listed as inhibitors | 360,000 compounds, 0.72% hits | AID 1745845; also: nearly all actives have a fitted effect of over 55% in size
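qHTS (up to 57 uM final) was run with 24 h compound exposure of reporter cells at 37 °C. Each well was multiplexed: SteadyGlo luminescence measured ATXN2-luciferase expression after a fluorogenic Gly-Phe-AFC viability readout (25 uM final).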
USP2a block: USP2a (human) protease inhibition; USP2 core, Ub-CHOP2 coupled fluorogenic reporter, 485/531; Potency, µM (highest dose often 38.3 µM), usual class: inhibitors; 330,000 compounds, 0.01% hits; AID 463254
Target sequence (O75604 whole entry, looked up): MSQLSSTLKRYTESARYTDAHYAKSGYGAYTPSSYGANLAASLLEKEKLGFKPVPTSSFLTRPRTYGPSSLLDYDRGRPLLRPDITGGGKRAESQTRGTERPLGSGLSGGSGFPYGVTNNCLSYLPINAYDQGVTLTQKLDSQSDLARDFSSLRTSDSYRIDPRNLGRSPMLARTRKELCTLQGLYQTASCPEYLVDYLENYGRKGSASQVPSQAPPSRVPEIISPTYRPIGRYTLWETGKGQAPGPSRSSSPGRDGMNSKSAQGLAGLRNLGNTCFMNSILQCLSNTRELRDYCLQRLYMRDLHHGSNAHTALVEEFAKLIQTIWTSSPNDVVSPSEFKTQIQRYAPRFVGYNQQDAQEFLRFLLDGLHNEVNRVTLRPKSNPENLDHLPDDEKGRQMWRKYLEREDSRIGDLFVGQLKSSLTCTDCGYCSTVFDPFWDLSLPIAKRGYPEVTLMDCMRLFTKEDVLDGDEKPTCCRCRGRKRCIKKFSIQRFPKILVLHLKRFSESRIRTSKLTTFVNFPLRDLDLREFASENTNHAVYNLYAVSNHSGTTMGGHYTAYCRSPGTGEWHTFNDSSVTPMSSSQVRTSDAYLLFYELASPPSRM
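Cell-free coupled assay: 10nM USP2 core preincubated 30min RT with compound in Tris-HCl pH 8.0/CaCl2/CHAPS buffer, then 25nM Ub-CHOP2 and 25nM reporter substrate; fluorescence (Ex 485/Em 531) read after 60min RT, normalized to NEM inhibition, concentration-response curves fitted.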
ATXN viability: cell viability loss in ATXN counter-screen; S2 cells (HEK-293 line with an ATXN2-luciferase reporter) viability, CellTiter-Fluor protease fluorescence, 24 h; Potency, µM (titrated, usually from 56.7 µM), usual class: cytotoxic; 400,000 compounds, 0.49% hits; AID 651635; also: nearly all actives have a fitted effect of over 40% in size
Numbers stand for hits; 0 = inactive; ? = inconclusive; - = no result given; [ ] = another dose, or the depositor's remark. Unless noted, calls follow the shape of the dose curve; as a rule, active = well fitted curve in the direction sought with a large enough effect; inconclusive = small, poorly fitted or top-dose-only effect, or another doubt; inactive = no such curve, though single readings can be large; an effect the other way counts as inactive or inconclusive.

SMILES | USP1-UAF1 inh | IL1B secr inh | ATXN2 expr inh | USP2a block | ATXN viability
COc1ccccc1NC(=O)c1cnc(SCC(=O)N2CCOCC2)n(C)c1=O | 0 | - | 0 | - | 0
COc1ccccc1CN1CCNC(=O)C1CC(=O)N(C)C1CCOCC1 (centres undefined) | 0 | 0 | - | - | 0
N#CC1=C(N)Oc2n[nH]c(-c3cccs3)c2C1C1CCCCC1 (centres undefined) | 0 | -98.5 | 0 | 0 | 0
CCN(C(=O)Cc1ccccc1OC)c1nnc(-c2ccncc2)s1 | 0 | 0 | 0 | 0 | 0
CC(=O)c1ccc(Sc2nnnn2-c2ccccc2)c([N+](=O)[O-])c1 | 0 | -100 | 0 | 0 | 0
COCCCn1c(=O)/c(=C\c2ccccc2OC(F)F)s/c1=C(/C#N)C(=O)N1CCOCC1 | 0 | -69 | 0 | 0 | ?
O=C(NCCN1CCOCC1)c1ccc(NC(=O)c2ccc(Br)o2)cc1 | - | 0 | 0 | - | 0
Cc1ccc(-c2cc(C(=O)NCCCN3CCCC3)c3ccccc3n2)cc1C | 0 | -73 | 0 | 0 | 0
CCOC(=O)c1c(C)n(C(=O)c2ccco2)c(=O)n1C(=O)c1ccco1 | 0 | -68.3 | 0 | 0 | 0
COc1cc(=O)n2c(c1C(=O)N(C)Cc1cscn1)CCN(Cc1ccc3c(c1)OCCO3)CC2 | - | - | - | - | 0
Cc1c(C(=O)NCC(C)(C)CN(C)C)cnn1-c1nccc(-c2ccccc2F)n1 | - | - | - | - | 0
C=CCOc1ccc(/C=C2/C(=O)ON=C2C)cc1OC | 0 | -97.1 | 0 | 0 | 0
COc1ccc(C(=O)/C=C/c2ccc(OC3CSC3)cc2)cc1OC | 0 | -87.6 | ? | 0 | 0
COc1cc(-c2nnc(SCc3c(F)cccc3Cl)o2)cc(OC)c1OC | 0 | -58 | 0 | 0 | 0
COc1ccc(C2NC(=O)N(C)C3=C2C(=O)N(c2ccc(C)cc2)C3)cc1 (centres undefined) | 0 | - | 0 | - | 0
C(=N\Nc1nc(Nc2ccccc2)nc(N2CCOCC2)n1)/c1c[nH]c2ccccc12 | 0 | -81 | ? | 0 | 0
Nc1ccc(C(=O)N/N=C\c2ccc(OC(=O)c3ccccc3Cl)cc2)cc1 | 0 | 0 | - | 0 | -
Cc1cc(C)cc(OC(=O)CS(=O)c2ccc(C(F)(F)F)cc2[N+](=O)[O-])c1 (centres undefined) | 0 | -121 | 0 | 0 | 0
FC(F)(F)c1cccc(Nc2c3c(nc4ccc(Cl)cc24)CCC3)c1 | 0 | - | - | - | -
Cc1ccc(NC(=O)CSc2ncnc3ccccc23)cc1S(=O)(=O)N1CCCCCC1 | 0 | -90 | 0 | 0 | 0
Cc1cc(Sc2nnc(/N=C/N(C)C)s2)c2ccccc2n1 | 0 | -88.8 | - | 0 | ?
CN(C(=O)c1cnn(-c2nccc(-c3ccccc3C(F)(F)F)n2)c1C1CC1)C1CCOC1 (centres undefined) | - | - | - | - | 0
Cc1cc(C)c2c(N)c(C(=O)Nc3c(C)n(C)n(-c4ccccc4)c3=O)sc2n1 | 0 | 0 | 0 | 0 | 0
CCCCCCCCCC(=O)NO | - | - | - | - | 0
O=C(C[n+]1cccc(CNC(=O)c2ccc(OC(F)F)cc2)c1)c1ccccc1 | 0 | -90.9 | 0[11.3 µM] | 0 | 0
SMILES | USP1-UAF1 inh | IL1B secr inh | ATXN2 expr inh | USP2a block | ATXN viability
Oc1ccc(C[C@H]2CNCCN2CCCCC2CCCCC2)cc1 | ? | ? | 0 | 0 | ?
COc1cc2c(cc1-c1c(C)noc1C)ncc1[nH]c(=O)n([C@H](C)c3ccccn3)c12 | - | - | 0 | - | -
CS(=O)(=O)c1ccc(Sc2nc3ccccc3[nH]2)c([N+](=O)[O-])c1 | 0 | ? | 0 | 0 | 0
CCC(C(=O)O)C1CCC(C)C(C(C)C(O)C(C)C(=O)C(CC)C2OC3(C=CC(O)[C@@]4(CC[C@](C)(C5CC[C@@](O)(CC)C(C)O5)O4)O3)C(C)CC2C)O1 (some centres undefined) | - | - | 7.7µM | - | -
CC[N+](CC)(CC#Cc1ccccc1)CC#Cc1ccccc1 | 0 | -81 | 0 | 0 | 0
O=c1c(O)c(-c2cccs2)oc2ccccc12 | ? | 0 | 0 | 0 | -
CC(NC(=O)Cn1ncc(Cl)c(Cl)c1=O)C12CC3CC(CC(C3)C1)C2 (centres undefined) | 0 | -119 | ? | 0 | 18µM
C=CCn1c(N)c(C(=O)OC(C)(C)C)c2nc3ccccc3nc21 | ? | ? | 0 | 0 | -
COc1cc(/C=C2\SC(=Nc3ccc(Cl)c(C(=O)O)c3)NC2=O)c(Br)c(Br)c1O | 18µM | 0 | 0 | 0 | 0
